Hits are enriched below; roughly 4.7% of the tested compounds scored in any of these assays.
tim23-1 inh: growth inhibitors of tim23-1 mutant yeast, primary screen, luminescence, uHTS. S. cerevisiae tim23-1 growth, BacTiter-Glo luminescence, 24 h. inhibition, % at 20 µM. 330,000 tested, 1.3% active. AID 463212, 2010;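 active = growth inhibition of the mutant yeast at or above 50%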;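 also: temperature-sensitive mutant grown at 25 °C; plate controls were DMSO-treated mutant yeast for no effect and medium wells lacking yeast for full effect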
SKKanGAS inh: S. pyogenes SKKanGAS growth inhibitors in kanamycin, primary screen, streptokinase expression inhibitor project, SKKanGAS strain, BacTiter-Glo luminescence; 6 h; inhibition, % at 7.5 µM; 300,000 tested, 1.3% active;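 active = mean replicate score, as percent of positive control median, at least 50; inconclusive = mean below 50 but one replicate at or above 50; inactive = mean and every replicate below 50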;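 also: strain carries kanamycin resistance gene driven by streptokinase promoter and grows in 40 µg/ml kanamycin; loss of luminescence reflects streptokinase promoter inhibition or plain growth inhibition; 0% = median of DMSO wells and 100% = positive control at its reference dose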
PfHsp90 yeast 2: growth inhibition of PfHsp90-expressing yeast, primary screen, antimalarial PfHsp90 inhibitor project, S. cerevisiae, BacTiter-Glo luminescence, single point, set 2. BacTiter-Glo ATP, 48 h; yeast lacking PDR1 and PDR3 efflux regulators. inhibition, % at 9.4 µM. 310,000 tested, 0.32% active;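 active = every replicate shows inhibition above about 80%, whatever the replicate mean, limit read from the data; inconclusive = mean inhibition reaches the set limit but some replicate falls short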;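 also: 0% = DMSO neutral controls and 100% = 20 µM radicicol positive controls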
Calb FLC: C. albicans growth inhibition with fluconazole, primary screen, CaCi-2 strain, Alamar Blue fluorescence. C. albicans CaCi-2 (fluconazole-resistant clinical isolate) + fluconazole, 48 h. growth inhibition, % (no concentration beside the values). 300,000 tested, 0.57% active;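 active = growth inhibition above about 58% in most replicates, limit read from the data, passing the limit was not always enough; inconclusive = exactly half the replicates above a set limit; inactive = most replicates below a set limit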;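 also: all wells also contain fluconazole at 8 µg/ml as a sub-toxic cotreatment; 0% = median of DMSO wells and 100% = median of geldanamycin control wells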
TIM10 inh: growth inhibitors of isogenic TIM10 control yeast, primary screen, counter-screen for tim10-1 yeast inhibitor project, luminescence, uHTS; 330,000 tested, 1.4% active; inhibition, % at 10 µM; AID 463195, 2010; S. cerevisiae TIM10 strain growth, BacTiter-Glo luminescence, 24 h;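 active = inhibition of 40% or more at the single tested concentration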;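 also: wild-type TIM10 isogenic control strain grown at permissive 25 °C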
tim10-1 inh: growth inhibitors of tim10-1 mutant yeast, primary screen, luminescence, uHTS; S. cerevisiae tim10-1 ts strain growth, BacTiter-Glo, 24 h; inhibition, % at 20 µM; 330,000 tested, 2.2% active;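 active = inhibition of at least 40%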;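 also: mutant grown at 25 °C; 0% = DMSO wells with yeast and 100% = wells holding no yeast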
Active calls of the source: *; ? = inconclusive; nt = no result given; + = active, no number.

SMILES | tim23-1 inh | SKKanGAS inh | PfHsp90 yeast 2 | Calb FLC | TIM10 inh | tim10-1 inh
COc1ccc2cc3cc(C(=O)NCc4cccs4)oc3nc2c1 | 14 | -11 | nt | 1 | -14 | 9
CCCCCN(C(=O)CCC(=O)OCCOc1cccc(C)c1)c1c(N)n(CCCC)c(=O)[nH]c1=O | 5 | 1 | -8 | nt | -1 | -1
C(=N\NC1=Nc2cccc3cccc1c23)/c1ccccn1 | nt | -2 | 3 | 94* | nt | nt
COc1ccccc1NC(=O)c1cc2cc(Br)ccc2cc1O | nt | 53* | -4 | 0 | nt | nt
Cn1nc(-c2ccccc2)c(CSc2ccccc2Cl)c1Cl | -10 | 75* | -1 | ? | -14 | -21
COc1cc(SC)ccc1C(=O)OCC(=O)NC1CC1 | -9 | -4 | -3 | 98* | 2 | 9
CCOc1ccccc1NC(=O)COC(=O)COc1c(Cl)cc(Cl)c2ccc(C)nc12 | 4 | 15 | -8 | 22 | 9 | 10
COc1ccc(-c2sc3ccccc3c2-c2ccc(OCCN(C)C)cc2)cc1 | 3 | nt | 41 | nt | -11 | 14
Cc1[nH]n(-c2ccccc2)c(=O)c1/C=N/NC(=O)c1cccc(F)c1 | 10 | 68* | -35 | -39 | 19 | -7
Cc1ccccc1-c1nc(CN2CCN(C(=O)c3ccco3)CC2)c(C)o1 | 18 | -2 | -26 | -5 | 9 | 7
CCCCC[C@@H](/C=C/C1C(=O)C=C[C@H]1C/C=C\CCCC(=O)O)OC(C)=O (stereo partly specified) | nt | nt | -18 | nt | nt | nt
COc1cccc(C(C#N)NCCCNC(C#N)c2cccc(OC)c2OC)c1OC (stereo unspecified) | nt | nt | -7 | nt | nt | nt
O=C(Nc1ccc(Cl)c(Cl)c1)Nc1nccs1 | 12 | 55* | -159 | 64 | 28 | 16
O=C(NCc1ccc(OC(F)(F)F)cc1)C1CC2Cn3c(nc4ccccc43)C2N1c1ccccc1 (stereo unspecified) | 26 | 5 | -7 | 4 | 15 | 21
Cc1sc(NC(=O)C2C3C=CC(C3)C2C(=O)O)c(C(N)=O)c1-c1ccc(C(C)C)cc1 (stereo unspecified) | 20 | 53* | 3 | -9 | 21 | 22
Cc1ccc2c(c1)c(/C=C/c1cc[n+](C)cc1)c(C)n2C | -3 | -2 | 11 | 89* | 18 | 16
Cc1cc2c(=O)n(Cc3ccco3)c(SCC(=O)N3CCCc4ccccc43)nc2s1 | 42 | 58* | 3 | 3 | 25 | 31
COc1cc(C(C)=O)ccc1OCC(O)Cn1nc(C)c(Br)c1C (stereo unspecified) | 10 | 2 | -7 | -2 | 9 | 12
S=c1[nH]nc(-c2cc3c(s2)-c2ccccc2CC3)o1 | 34 | 73* | -91 | 58 | 6 | 23
O=S(=O)(Nc1ccc(O)c(Sc2nc3ccccc3s2)c1)c1cccc2ccccc12 | 28 | 81* | 8 | 72 | 34 | 4
CCOc1ccc(C2/C(=C(/O)c3ccc(S(=O)(=O)N4CCCCC4)cc3)C(=O)C(=O)N2CCCOC)cc1OC (stereo unspecified) | 0 | 0 | -10 | -2 | 1 | 5
CCn1c(SCc2nc(-c3ccccc3)no2)nnc1-c1ccco1 | 5 | -13 | 18 | -13 | -1 | 22
O=C1/C(=C\c2cc([N+](=O)[O-])ccc2O)SC(=S)N1Cc1ccc(Cl)cc1 | nt | 96* | 12 | 86* | nt | nt
COc1ccccc1N=Nc1nc(-c2ccccc2)c(-c2ccccc2)[nH]1 | nt | 67* | 5 | 0 | nt | nt
Cc1ccsc1C(=O)OCC(=O)Nc1sccc1C(N)=O | 7 | 17 | nt | 96* | 17 | 21
SMILES | tim23-1 inh | SKKanGAS inh | PfHsp90 yeast 2 | Calb FLC | TIM10 inh | tim10-1 inh
CCOc1ccc(CN2CCC(C(=O)Nc3cccc(-c4ccn[nH]4)c3)CC2)cc1Cl | 4 | 7 | 0 | -5 | -6 | 11
CC(C)Cn1c(N)c(C(=O)COC(=O)c2ccc(Cl)cc2)c(=O)n(C)c1=O | 31 | -2 | nt | -13 | 33 | 32
COCCN1C(=O)C(=O)/C(=C(/O)c2ccc(S(=O)(=O)N3CCOCC3)cc2)C1c1cccc([N+](=O)[O-])c1 (stereo unspecified) | -5 | -7 | 11 | -2 | 6 | -6
CSc1ccc(Cl)c(C(=O)NNC(=O)c2csc(N3CCOCC3)n2)c1 | -11 | 2 | 15 | 5 | -3 | -13
CN(C)CCN(C(=O)c1cc(Cl)sc1Cl)c1nc2ccc(F)cc2s1 | 7 | -15 | -39 | 0 | 5 | 8
COc1cccc(CN2C(=O)C3(C(C#N)=C(N)OC4=C3C(=O)CCC4)c3ccccc32)c1 (stereo unspecified) | 19 | -3 | -15 | 91* | 16 | 13
O=C(CNc1cccc2ccccc12)N/N=C/c1ccc([N+](=O)[O-])o1 | -7 | 131* | -17 | 37 | -129 | -40
S=c1[nH]nc(-c2ccncc2)n1Cc1ccccc1 | 4 | 0 | -15 | -10 | 10 | 9
O=C(NCCc1ccc(Cl)cc1)C1CCCN1C(=O)Nc1ccccc1 (stereo unspecified) | 13 | -6 | 16 | 0 | -6 | 9
COc1cc(OC)cc(C(=O)NNC(=O)CCNS(=O)(=O)c2ccc(Br)cc2)c1 | 8 | nt | -4 | nt | 4 | -1
Cc1noc(C)c1NC(=O)Nc1ccc2c(c1)C(=O)N([C@H](C)CO)C[C@H](C)[C@H](CN(C)C)O2 | -3 | nt | 6 | nt | 0 | -4
CC(=O)O[C@H]1C[C@@]2(C)[C@@H](C[C@@H](O)[C@H]3[C@@]4(C)CC[C@@H](O)[C@@H](C)[C@@H]4CC[C@@]32C)/C1=C(\CCC=C(C)C)C(=O)O | -5 | 109* | 1 | 13 | 7 | 7
CC(C)(C)c1ccc(-c2cn(-c3ccc(Br)cc3)c3[n+]2CCCS3)cc1 | nt | 10 | -11 | 102* | nt | nt
O=C(c1ccccc1)C1C(c2ccccc2)C1[N+](=O)[O-] (stereo unspecified) | 9 | -2 | -47 | -10 | -2 | 4
CCOc1ccc(/C=N/NC(=S)NC2CC3CC2C2C=CCC32)cc1 (stereo unspecified) | 25 | 64* | -16 | -5 | 29 | 32
Cc1cc2nc(/N=C(\N)NC(=O)C(C)C)nc(C)c2cc1C | 21 | 53* | -5 | -10 | 33 | 15
CCn1c(SCC(=O)N(C)c2ccccc2)nc2c([nH]c3ccccc32)c1=O | 2 | 15 | -1 | 1 | 7 | 9
NC(=O)NS(=O)(=O)Oc1ccccc1 | 16 | 5 | 11 | 2 | -7 | 3
CCOc1ccc(N2C(=O)C3C(c4ccccc4)=NN(c4ccccc4)C3C2=O)cc1 (stereo unspecified) | 4 | 22 | 11 | -16 | 23 | 25
CC(C)c1ccc(OCC(=O)NNC(=S)NC(=O)C2CC2)cc1 | 12 | 96* | ? | -9 | 1 | -18
Cc1ccc(CNC(=O)CSCc2cccc(F)c2)cc1 | 16 | -5 | nt | 94* | -17 | 20
COc1cccc(/C=N/Nc2cc(-n3nc(C)cc3-c3ccccc3)ncn2)c1O | 35 | 117* | -8 | 82* | 24 | 31
CCCCC(=O)Nc1ccc(C(=O)NNC(=S)NC(=O)c2cccs2)cc1 | 24 | 67* | nt | -7 | 14 | 7
Cc1csc(NC(=O)c2c(O)c3c(n(CC(C)C)c2=O)CCCC3)n1 | 19 | 61* | 17 | -4 | 16 | 12

High-throughput results: PubChem, several laboratories
